Calls of active or inactive are those of the source. The calls were made as follows: active = hit-call score of the fitted dose curve at least 0.9, where 1 is the maximum; inactive = score below 0.9.

Holding throughout (details): mRNA level, 48 h; actives raise or lower the signal
Read-out in assay [1]: Insulin Like Growth Factor 1 (IGF1), IGF1 (gene 3479)
The assay is described as follows: LTEA_HepaRG_IGF1: Life Technologies and Expression Analysis (LTEA) Assay for Insulin Like Growth Factor 1 (IGF1) using HepaRG (AID 2283506). In a few lines: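 Differentiated human HepaRG cells were dosed for 48 h in serum-free induction medium with 0.5% DMSO, eight half-log concentrations up to 100 uM, in duplicate. IGF1 mRNA was quantified by qRT-PCR normalized to ACTB, GAPDH, POLR2A; bidirectional fitting versus DMSO.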

Read-out in assay [2]: Intercellular Adhesion Molecule 1 (ICAM1), ICAM1 (gene 3383)
Briefly: LTEA_HepaRG_ICAM1: Life Technologies and Expression Analysis (LTEA) Assay for Intercellular Adhesion Molecule 1 (ICAM1) using HepaRG (AID 2283507). In a few lines:
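Using the human liver line HepaRG, compounds are tested in duplicate over 48 h at concentrations up to 100 uM. Expression is determined by TaqMan qRT-PCR, normalized to endogenous controls, and analysed relative to 0.5% DMSO vehicle.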

Read-out in assay [3]: Insulin-like growth factor-binding protein 1 (IGFBP1), IGFBP1 (gene 3484)
The assay is described as follows: LTEA_HepaRG_IGFBP1: Life Technologies and Expression Analysis (LTEA) Assay for Insulin-like growth factor-binding protein 1 (IGFBP1) using HepaRG (AID 2283508). In a few lines: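 HepaRG, 48 h, 8 conc. (max 100 uM, half-log), duplicates, 0.5% DMSO. Readout: TaqMan qRT-PCR, ACTB/GAPDH/POLR2A normalisation. Fit: bidirectional vs DMSO.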

Read-out in assay [4]: Interleukin 6 (IL6), IL6 (gene 3569)
Briefly: LTEA_HepaRG_IL6: Life Technologies and Expression Analysis (LTEA) Assay for Interleukin 6 (IL6) using HepaRG (AID 2283509). In a few lines: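 Differentiated human HepaRG cells, plated 48 h then switched to serum-free induction medium, were exposed in duplicate for 48 h to eight half-log concentrations up to 100 uM in 0.5% DMSO. IL6 mRNA measured by qRT-PCR, normalized to ACTB/GAPDH/POLR2A.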

Read-out in assay [5]: Interleukin 6 Receptor (IL6R), IL6R (gene 3570)
Briefly: LTEA_HepaRG_IL6R: Life Technologies and Expression Analysis (LTEA) Assay for Interleukin 6 Receptor (IL6R) using HepaRG (AID 2283510).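 As to AC50: TaqMan qRT-PCR signal normalized to ACTB GAPDH and POLR2A housekeeping genes.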 In short, it runs like this: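 Differentiated human HepaRG cells, plated 48 h then switched to serum-free induction medium, were dosed in duplicate for 48 h at eight half-log concentrations up to 100 uM in 0.5% DMSO. IL6R mRNA quantified by qRT-PCR, normalized to ACTB/GAPDH/POLR2A; bidirectional fit versus DMSO.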

Read-out in assay [6]: Potassium channel subfamily K member 1 (KCNK1), KCNK1 (gene 3775)
Briefly: LTEA_HepaRG_KCNK1: Life Technologies and Expression Analysis (LTEA) Assay for Potassium channel subfamily K member 1 (KCNK1) using HepaRG (AID 2283511). In a few lines:
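Differentiated human HepaRG cells in serum-free induction medium were exposed in duplicate for 48 h to 8 half-log concentrations up to 100 uM in 0.5% DMSO. KCNK1 mRNA was measured by TaqMan qRT-PCR, normalized to ACTB, GAPDH and POLR2A, and fitted bidirectionally versus DMSO.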

Read-out in assay [7]: Keratin 19 (KRT19), KRT19 (gene 3880)
The assay is described as follows: LTEA_HepaRG_KRT19: Life Technologies and Expression Analysis (LTEA) Assay for Keratin 19 (KRT19) using HepaRG (AID 2283512). In short, it runs like this:
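Readout is qRT-PCR of KRT19 mRNA, normalized to ACTB, GAPDH and POLR2A, from HepaRG cells treated 48 h with eight-point half-log dilutions topping at 100 uM. Activity in either direction is scored relative to 0.5% DMSO vehicle.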

Read-out in assay [8]: JUN Transcription Factor, JUN (gene 3725)
The assay is described as follows: LTEA_HepaRG_JUN: Life Technologies and Expression Analysis (LTEA) Assay for JUN Transcription Factor using HepaRG (AID 2283513). In a few lines: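 Differentiated HepaRG cells were exposed to chemicals for 48 h in serum-free induction medium, 8 concentrations from 100 uM in half-log steps, 0.5% DMSO vehicle, in duplicate. JUN mRNA was quantified by TaqMan qRT-PCR, normalized to ACTB, GAPDH, POLR2A.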

Read-out in assay [9]: Lipase C (LIPC), LIPC (gene 3990)
The assay is described as follows: LTEA_HepaRG_LIPC: Life Technologies and Expression Analysis (LTEA) Assay for Lipase C (LIPC) using HepaRG (AID 2283514). In a few lines:
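Differentiated human HepaRG cells in serum-free induction medium were exposed in duplicate for 48 h to eight concentrations (top 100 uM, half-log steps, 0.5% DMSO). LIPC mRNA was quantified by TaqMan qRT-PCR, normalized to ACTB, GAPDH and POLR2A, with bidirectional fitting versus DMSO.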

Read-out in assay [10]: Lipoprotein lipase (LPL), LPL (gene 4023)
The assay is described as follows: LTEA_HepaRG_LPL: Life Technologies and Expression Analysis (LTEA) Assay for Lipoprotein lipase (LPL) using HepaRG (AID 2283515). In short, it runs like this: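 Differentiated human HepaRG cells in serum-free induction medium were exposed in duplicate for 48 h to eight half-log concentrations (top 100 uM) in 0.5% DMSO. LPL mRNA was quantified by TaqMan qRT-PCR, normalized to ACTB, GAPDH and POLR2A.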

Read-out in assay [11]: MicroRNA 122 (MIR122), gene 406906
The assay is described as follows: LTEA_HepaRG_MIR122: Life Technologies and Expression Analysis (LTEA) Assay for MicroRNA 122 (MIR122) using HepaRG (AID 2283516). Also: the transcript read is the microRNA miR-122. In a few lines: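 Differentiated human HepaRG cells were exposed 48 h in serum-free induction medium to eight half-log concentrations (top 100 uM, 0.5% DMSO). Transcript level was measured by TaqMan qRT-PCR, normalized to ACTB, GAPDH and POLR2A, and fitted bidirectionally versus DMSO.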

Read-out in assay [12]: matrix metalloproteinase-10 (MMP10), MMP10 (gene 4319)
The assay is described as follows: LTEA_HepaRG_MMP10: Life Technologies and Expression Analysis (LTEA) Assay for matrix metalloproteinase-10 (MMP10) using HepaRG (AID 2283517). In short, it runs like this: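 HepaRG, collagen I, ~100,000 cells/well; serum-free induction medium; 48 h exposure, duplicate, 8-pt half-log to 100 uM, 0.5% DMSO. Readout: TaqMan qRT-PCR, normalized to ACTB/GAPDH/POLR2A; bidirectional fit vs DMSO.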

Read-out in a further assay: MYC, MYC (gene 4609)
Briefly: LTEA_HepaRG_MYC: Life Technologies and Expression Analysis (LTEA) Assay for MYC using HepaRG (AID 2283518). In a few lines: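 Expression changes were scored by TaqMan qRT-PCR with ACTB, GAPDH and POLR2A normalization. Cultures in serum-free induction medium received duplicate 8-point concentration series, highest 100 uM, for 48 h; DMSO (0.5%) served as baseline.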

Read-out in assay [13]: matrix metalloproteinase-3 (MMP3), MMP3 (gene 4314)
The assay is described as follows: LTEA_HepaRG_MMP3: Life Technologies and Expression Analysis (LTEA) Assay for matrix metalloproteinase-3 (MMP3) using HepaRG (AID 2283519). In a few lines:
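Differentiated human HepaRG cells, plated 48 h on collagen I, were exposed in duplicate for 48 h in serum-free induction medium to eight half-log concentrations up to 100 uM in 0.5% DMSO. MMP3 mRNA was quantified by TaqMan qRT-PCR, normalised to ACTB, GAPDH and POLR2A.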

Read-out in assay [14]: Paternally Expressed 10 (PEG10), PEG10 (gene 23089)
Briefly: LTEA_HepaRG_PEG10: Life Technologies and Expression Analysis (LTEA) Assay for Paternally Expressed 10 (PEG10) using HepaRG (AID 2283520). In a few lines: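 Differentiated HepaRG cells, plated 48 h then switched to serum-free induction medium, were exposed in duplicate for 48 h to eight half-log concentrations topping at 100 uM in 0.5% DMSO. PEG10 mRNA was quantified by TaqMan qRT-PCR, normalised to ACTB, GAPDH and POLR2A.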

Read-out in assay [15]: Nuclear factor NF-kappa-B p105 subunit (Homo sapiens) (UniProt P19838)
Briefly: LTEA_HepaRG_NFKB1: Life Technologies and Expression Analysis (LTEA) Assay for Nuclear Factor Kappa B Subunit 1 (NFKB1) using HepaRG (AID 2283521).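 As to outcome: TaqMan qRT-PCR transcript normalised to ACTB GAPDH and POLR2A housekeeping genes.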 In a few lines: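 HepaRG, 48 h exposure; 8-pt half-log series from 100 uM in 0.5% DMSO; duplicates. Readout: NFKB1 mRNA by qRT-PCR (Fluidigm arrays), housekeeping-normalized. Gain/loss fit vs DMSO baseline.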

Read-out in assay [16]: Protein phosphatase 2A (PPP2R4), PTPA (gene 5524)
Briefly: LTEA_HepaRG_PPP2R4: Life Technologies and Expression Analysis (LTEA) Assay for Protein phosphatase 2A (PPP2R4) using HepaRG (AID 2283522). In short, it runs like this: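 Differentiated HepaRG cells in serum-free induction medium were exposed in duplicate for 48 h to eight concentrations, top 100 uM with half-log dilutions, in 0.5% DMSO. PPP2R4 mRNA was quantified by TaqMan qRT-PCR, normalized to ACTB, GAPDH and POLR2A.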

Read-out in assay [17]: Phosphatase and tensin (PTEN), PTEN (gene 5728)
Briefly: LTEA_HepaRG_PTEN: Life Technologies and Expression Analysis (LTEA) Assay for Phosphatase and tensin (PTEN) using HepaRG (AID 2283523). In a few lines:
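Differentiated human HepaRG cells, plated 48 h then switched to serum-free induction medium, were exposed in duplicate for 48 h to eight half-log concentrations up to 100 uM in 0.5% DMSO. PTEN mRNA measured by TaqMan qRT-PCR, normalized to ACTB/GAPDH/POLR2A, bidirectional fit versus DMSO.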

Read-out in assay [18]: solute carrier (SLC22A1), SLC22A1 (gene 6580)
The assay is described as follows: LTEA_HepaRG_SLC22A1: Life Technologies and Expression Analysis (LTEA) Assay for solute carrier (SLC22A1) using HepaRG (AID 2283524). In a few lines: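 Human HepaRG cells were plated 48 h, switched to serum-free induction medium, then exposed in duplicate for 48 h to 8-point half-log series from 100 uM in 0.5% DMSO. SLC22A1 mRNA measured by qRT-PCR, normalized to ACTB/GAPDH/POLR2A, fitted bidirectionally versus DMSO.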

Read-out in assay [19]: Pyruvate Dehydrogenase Kinase 4 (PDK4), PDK4 (gene 5166)
The assay is described as follows: LTEA_HepaRG_PDK4: Life Technologies and Expression Analysis (LTEA) Assay for Pyruvate Dehydrogenase Kinase 4 (PDK4) using HepaRG (AID 2283525). In short, it runs like this: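 Differentiated human HepaRG cells, pre-cultured 48 h, were exposed in duplicate for 48 h in serum-free induction medium to eight half-log concentrations up to 100 uM in 0.5% DMSO. PDK4 mRNA was quantified by qRT-PCR, normalized to ACTB, GAPDH and POLR2A, bidirectional fitting versus DMSO.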

Chain of Nuclear factor NF-kappa-B p105 subunit (Homo sapiens) (P19838 whole entry, looked up): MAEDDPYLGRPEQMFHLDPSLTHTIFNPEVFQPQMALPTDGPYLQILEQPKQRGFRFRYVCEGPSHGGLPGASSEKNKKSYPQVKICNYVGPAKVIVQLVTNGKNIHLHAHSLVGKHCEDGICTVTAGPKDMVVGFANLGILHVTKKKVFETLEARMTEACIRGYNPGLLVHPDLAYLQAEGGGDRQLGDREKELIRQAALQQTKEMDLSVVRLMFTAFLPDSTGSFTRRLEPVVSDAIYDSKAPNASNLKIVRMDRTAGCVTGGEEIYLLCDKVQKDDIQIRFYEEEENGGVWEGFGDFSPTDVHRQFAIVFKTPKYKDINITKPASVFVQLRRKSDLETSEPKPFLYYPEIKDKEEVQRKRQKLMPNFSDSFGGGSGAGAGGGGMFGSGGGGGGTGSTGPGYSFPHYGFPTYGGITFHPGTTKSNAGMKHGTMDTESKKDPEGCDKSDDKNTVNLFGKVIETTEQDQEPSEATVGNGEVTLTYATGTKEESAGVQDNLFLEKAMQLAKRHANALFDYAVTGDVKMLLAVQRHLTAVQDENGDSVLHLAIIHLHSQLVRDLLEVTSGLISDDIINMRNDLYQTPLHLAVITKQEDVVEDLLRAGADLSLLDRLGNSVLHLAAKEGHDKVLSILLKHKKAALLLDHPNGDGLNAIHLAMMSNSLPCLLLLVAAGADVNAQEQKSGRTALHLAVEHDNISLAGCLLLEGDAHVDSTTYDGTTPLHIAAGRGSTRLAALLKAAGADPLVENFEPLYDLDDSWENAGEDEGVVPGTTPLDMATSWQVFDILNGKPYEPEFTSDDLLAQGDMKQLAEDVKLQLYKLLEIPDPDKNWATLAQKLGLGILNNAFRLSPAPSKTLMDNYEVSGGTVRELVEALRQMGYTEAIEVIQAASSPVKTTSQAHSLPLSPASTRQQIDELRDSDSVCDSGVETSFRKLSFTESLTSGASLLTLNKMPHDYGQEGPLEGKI

On to `CC(=O)Oc1ccccc1C(=O)O`, for which the result in [1], in assay [2], in assay [3], in [4], in [5] and in [6] was inactive. Also, the molecule was classed as inactive in assay [7], in [8], in [9], in assay [10], in assay [11] and in assay [12]. For the same molecule, the outcome is “inactive” with MYC, MYC (gene 4609); “inactive” in assay [13]; “inactive” in assay [14]; “inactive” in assay [15]; “inactive” in [16]; “inactive” in assay [17]. In addition, the result in assay [18] and in [19] was inactive.
With `CCCCCCC(=O)OCC`, the molecule was classed as inactive in [1], in [2], in assay [3], in assay [4], in [5] and in assay [6]. Further, the result in assay [7], in assay [8], in assay [9], in assay [10], in [11] and in assay [12] was inactive. For the same molecule, the outcome was “inactive” in the assay with MYC, MYC (gene 4609); “inactive” in [13]; “inactive” in assay [14]; “inactive” in assay [15]; “inactive” in [16]; “inactive” in assay [17]. Moreover, the molecule was classed as inactive in [18] and in assay [19].
In general, AC50 refers to the midpoint of the concentration-response curve, whichever way the signal moves. Consider `CC(C)c1ccc(C(=O)N=C(N)N)cc1S(C)(=O)=O`, for which the AC50 in assay [1] is 362 nM (active); in [2], 388 nM (active); in [3], 266 nM (active); in [5] it was 276 nM (active); in assay [6] it was 377 nM (active); in assay [8], 395 nM (active). The AC50 was 607 nM (active) in [9]; 310 nM (active) in assay [10]; 334 nM (active) in [11]; 67900 nM (active) in [12]; 343 nM (active) in the assay with MYC, MYC (gene 4609); 1400 nM (active) in assay [13]. Further, the AC50 in assay [15] was 291 nM (active); in assay [16], 532 nM (active); in assay [17], 277 nM (active); in [18], 350 nM (active); in assay [19], 362 nM (active). Moreover, the result in [4], in assay [7] and in assay [14] was inactive.

The values above are taken from PubChem BioAssay (EPA / NIEHS).
